Molecules are shown by their SMILES. Where “and” joins values, the source holds several entries; their conditions need not be identical. Equal values may be shown once. Records with an inconclusive call do not appear. More than one record can exist for a structure, and the calls need not agree. Calls of active or inactive are those of the source. Unless noted, calls follow the shape of the dose curve; as a rule, active = well fitted curve in the direction sought with a large enough effect in the repeat runs; inconclusive = weak or mixed curves; inactive = no such curve, though single readings can be large; an effect the other way counts as inactive or inconclusive.

Test [1] in a line: qHTS assay to identify aromatase inhibitors - cell viability counter screen (AID 743084).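 Also: cells stimulated with testosterone during compound exposure; nearly all actives have a fitted effect of over 55% in size.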 Also: potency is read from the fitted curve at half-maximal effect.
For test [2], the target named is Aryl hydrocarbon receptor (Homo sapiens) (UniProt P35869). Nature of the test: qHTS assay to identify small molecule that activate the aryl hydrocarbon receptor (AhR) signaling pathway (AID 743085). Also: nearly all actives have a fitted effect of over 15% in size. Also: potency is read from the fitted curve at half-maximal effect.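 As to activation: HG2L7.5c1 human HepG2 liver cells with stably integrated DRE-driven firefly reporter; series mostly up to about 70 µM.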 The method in brief:
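A multiplexed format paired cell viability (CellTiter-Fluor fluorescence) with AhR-dependent luciferase output (ONE-Glo luminescence) in the same wells of HepG2 DRE-luc cells after 24 h compound exposure at 37C.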
(qHTS replaces the single test concentration by a dilution series.)

The nature of test [3]: qHTS assay to identify small molecule that activate the aryl hydrocarbon receptor (AhR) signaling pathway - cell viability counter screen (AID 743086).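 Also: HepG2 liver cells carrying the AhR DRE luciferase reporter; series mostly up to about 70 µM; nearly all actives have a fitted effect of over 45% in size.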 In a few lines:
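Cytotoxicity counter screen: CellTiter-Fluor signal (30 min, 37 C) in 4000 HepG2 cells/well carrying the DRE-luciferase reporter, following 24 h compound exposure at 37 C.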

The target in test [4] is Peroxisome proliferator-activated receptor gamma (Homo sapiens) (UniProt P37231). Nature of the test: qHTS assay to identify small molecule agonists of the peroxisome proliferator-activated receptor gamma (PPARg) signaling pathway (AID 743094; active = well fitted activation curve with a large enough effect in the signal ratio in the repeat runs, not every such curve was filed as active; the % refers to the signal ratio; also: potency is read from the fitted curve at half-maximal effect). The method in brief:
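Following 5 h plating at 37C, PPARg-bla HEK293H cells receive compound or DMSO for 17 h; fluorescence intensity is recorded after LiveBLAzer B/G loading for 1 h at room temperature.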

Test [5] can be described thus: qHTS assay to identify small molecule antagonists of the peroxisome proliferator-activated receptor gamma (PPARg) signaling pathway - cell viability counter screen (AID 743194). Also: nearly all actives have a fitted effect of over 55% in size. In a few lines:
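Viability was measured as CellTiter-Glo luminescence in GeneBLAzer PPARg UAS-bla HEK293H cells. These cells had been exposed 17 h at 37 C to compounds together with rosiglitazone at 50 nM final, with the beta-lactamase readout taken in the same wells.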

The nature of test [6]: qHTS assay for small molecule agonists of the antioxidant response element (ARE) signaling pathway (AID 743202; active = well fitted activation curve with a large enough effect in the signal ratio in the repeat runs, not every such curve was filed as active; the % refers to the signal ratio). In a few lines: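 Quantitative high-throughput format in HepG2 cells bearing an integrated ARE-beta-lactamase reporter. Compound exposure lasted 16 h at 37 C, and fluorescence was read 2 h after adding LiveBLAzer B/G substrate at room temperature.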
A short description of test [7]: qHTS assay for small molecule agonists of the antioxidant response element (ARE) signaling pathway - cell viability counter screen (AID 743203; calls by dose curve; also: nearly all actives have a fitted effect of over 55% in size). The method in brief: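 Compounds in DMSO were pinned onto ARE-bla HepG2 cells plated 5 hrs earlier at 2,000 cells/well. Sixteen hours later at 37C/5% CO2, CellTiter-Glo was added and luminescence measured after 30 min at room temperature.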

The nature of test [8]: qHTS assay for small molecule activators of the heat shock response signaling pathway - cell viability counter screen (AID 743209). Also: nearly all actives have a fitted effect of over 50% in size. The method in brief: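 Counter screen for cytotoxicity in HeLa HSE-bla reporter cells. Treatment was 5 h at 37 C; viability was detected by luminescent ATP assay (CellTiter-Glo) in the same wells as the beta-lactamase read.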
The nature of test [9]: qHTS assay for small molecule activators of the heat shock response signaling pathway (AID 743210; active = well fitted activation curve with a large enough effect in the signal ratio in the repeat runs, with a control signal flat, not every such curve was filed as active; the % refers to the signal ratio;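 also: HeLa cells with beta-lactamase reporter driven by heat shock elements; series mostly up to about 63 µM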). In a few lines: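 HeLa HSE-bla cells, overnight plating; cpd in DMSO 5 h, 37 C; LiveBLAzer B/G FRET substrate 2.5 h RT; fluorescence intensity read.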
A short description of test [10]: qHTS assay to identify small molecule agonists of the peroxisome proliferator-activated receptor delta (PPARd) signaling pathway - cell viability counter screen (AID 743211). Also: nearly all actives have a fitted effect of over 55% in size. Also: potency is read from the fitted curve at half-maximal effect. The method in brief: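 Tox21 library compounds, delivered in DMSO, were incubated 17 h with PPARd-bla HEK293H cells; cytotoxicity was taken from CellTiter-Glo luminescence read 30 min after reagent addition.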

Test [11] addresses Peroxisome proliferator-activated receptor delta (Homo sapiens) (UniProt Q03181). As to the kind of experiment: qHTS assay to identify small molecule agonists of the peroxisome proliferator-activated receptor delta (PPARd) signaling pathway (AID 743212; calls by dose curve). The method in brief:
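HEK293H PPARd-bla cells; 5 h preincubation 37 C/5% CO2; compound (DMSO) 37 C; LiveBLAzer B/G FRET substrate 2 h RT; fluorescence intensity.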

Test [12] in a line: qHTS assay to identify small molecule antagonists of the peroxisome proliferator-activated receptor delta (PPARd) signaling pathway - cell viability counter screen (AID 743213). Also: nearly all actives have a fitted effect of over 50% in size. Also: potency is read from the fitted curve at half-maximal effect. The method in brief:
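Viability counter-screen, qHTS format: PPARd-bla HEK293H, L165041 300 nM final, 17 h compound exposure at 37 C, CellTiter-Glo luminescence after 30 min RT.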

Test [13] in a line: qHTS assay to identify small molecule agonists of the farnesoid-X-receptor (FXR) signaling pathway - cell viability counter screen (AID 743218). Also: nearly all actives have a fitted effect of over 45% in size. Also: potency is read from the fitted curve at half-maximal effect. The method in brief:
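After 16 h at 37 C with test compounds, FXR-bla HEK 293T cells were given LiveBLAzer B/G substrate for 2 h at RT and then CellTiter-Glo; luminescence was taken after 30 min.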

Test [14] can be described thus: qHTS assay to identify small molecule antagonists of the farnesoid-X-receptor (FXR) signaling pathway - cell viability counter screen (AID 743221; active = well fitted cell-killing curve with a large enough effect in the repeat runs, not every such curve was filed as active; also: nearly all actives have a fitted effect of over 50% in size). In a few lines:
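Cytotoxicity is taken from ATP luminescence (CellTiter-Glo, 30 min, room temperature) in FXR-bla HEK 293T cells previously incubated 16 h at 37 C with compound and chenodeoxycholic acid at 50 uM final.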

Test [15] addresses Vitamin D3 receptor (Homo sapiens) (UniProt P11473). Nature of the test: qHTS assay to identify small molecule agonists of the vitamin D receptor (VDR) signaling pathway (AID 743222; calls by dose curve). The method in brief:
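VDR-bla cells were seeded, left 4 h, treated with compounds in DMSO for 16 h, incubated 2 h at RT with B/G FRET substrate, and read for fluorescence.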

Test [16] shares this target. As to the kind of experiment: qHTS assay to identify small molecule antagonists of the vitamin D receptor (VDR) signaling pathway (AID 743223; active = well fitted inhibition curve with a large enough effect in the signal ratio in the repeat runs, not every such curve was filed as active; the % refers to the signal ratio; also: potency is read from the fitted curve at half-maximal effect). The method in brief: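 Quantitative HTS in VDR-bla reporter cells stimulated with 1alpha,25-dihydroxyvitamin D3, 3 nM final. Compound exposure 16 h, 37C, 5% CO2. Read-out: beta-lactamase FRET substrate fluorescence, 2 h RT.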

Test [17] addresses Bile acid receptor (Homo sapiens) (UniProt Q96RI1). Nature of the test: qHTS assay to identify small molecule antagonists of the farnesoid-X-receptor (FXR) signaling pathway (AID 743217; active = well fitted inhibition curve with a large enough effect in the signal ratio in the repeat runs, not every such curve was filed as active; the % refers to the signal ratio). In a few lines:
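In this cell-based antagonist screen, inhibition of CDCA-driven (50 uM final) UAS-beta-lactamase expression in HEK 293T cells was measured by FRET fluorescence following 16 h compound exposure at 37 °C.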

For test [18] the target is unchanged. As to the kind of experiment: qHTS assay to identify small molecule agonists of the farnesoid-X-receptor (FXR) signaling pathway (AID 743220; active = well fitted activation curve with a large enough effect in the signal ratio in the repeat runs, not every such curve was filed as active; the % refers to the signal ratio). The method in brief: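 Beta-lactamase reporter under UAS control in GeneBLAzer FXR HEK 293T cells (5000/well) measured with LiveBLAzer FRET substrate after 2 h at room temperature. Compound exposure lasted 16 h at 37C.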

For test [19], the target named is Peroxisome proliferator-activated receptor delta (Homo sapiens) (UniProt Q03181). As to the kind of experiment: qHTS assay to identify small molecule antagonists of the peroxisome proliferator-activated receptor delta (PPARd) signaling pathway (AID 743215; active = well fitted inhibition curve with a large enough effect in the signal ratio in the repeat runs, not every such curve was filed as active; the % refers to the signal ratio;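 also: cells stimulated with agonist L165041 at 300 nM final during compound exposure; series mostly up to about 62 µM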). The method in brief: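 With L165041 present at 300 nM final, compounds were incubated 17 h at 37 C on PPARd UAS-bla HEK293H cells. A FRET-based beta-lactamase substrate was then applied for 2 h at room temperature and fluorescence intensity recorded.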

Test [20] addresses Peroxisome proliferator-activated receptor gamma (Homo sapiens) (UniProt P37231). As to the kind of experiment: qHTS assay to identify small molecule antagonists of the peroxisome proliferator-activated receptor gamma (PPARg) signaling pathway (AID 743191; calls by dose curve; also: series mostly up to about 63 µM; nearly all actives have a fitted effect of over 30% in size). The method in brief: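 Beta-lactamase reporter under UAS control in HEK293H PPARg-bla cells; compound treatment 17 h at 37C. Read-out: fluorescence intensity after 1 h room-temperature incubation with LiveBLAzer B/G FRET substrate.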

Chain of Peroxisome proliferator-activated receptor gamma (Homo sapiens) (P37231 whole entry, looked up): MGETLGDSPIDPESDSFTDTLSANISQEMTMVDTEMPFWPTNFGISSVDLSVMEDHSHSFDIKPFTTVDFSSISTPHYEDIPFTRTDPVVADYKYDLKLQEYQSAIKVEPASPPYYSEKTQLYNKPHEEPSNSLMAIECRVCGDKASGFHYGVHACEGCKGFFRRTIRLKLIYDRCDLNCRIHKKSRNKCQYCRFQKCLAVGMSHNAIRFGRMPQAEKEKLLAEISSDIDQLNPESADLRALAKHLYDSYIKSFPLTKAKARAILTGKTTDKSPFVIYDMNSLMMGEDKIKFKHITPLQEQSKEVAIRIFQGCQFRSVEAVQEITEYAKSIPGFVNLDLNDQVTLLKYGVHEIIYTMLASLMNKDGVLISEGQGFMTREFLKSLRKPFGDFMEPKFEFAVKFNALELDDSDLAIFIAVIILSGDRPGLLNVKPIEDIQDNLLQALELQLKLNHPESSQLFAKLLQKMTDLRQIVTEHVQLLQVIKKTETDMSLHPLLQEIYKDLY
Chain of Aryl hydrocarbon receptor (Homo sapiens) (P35869 whole entry, looked up): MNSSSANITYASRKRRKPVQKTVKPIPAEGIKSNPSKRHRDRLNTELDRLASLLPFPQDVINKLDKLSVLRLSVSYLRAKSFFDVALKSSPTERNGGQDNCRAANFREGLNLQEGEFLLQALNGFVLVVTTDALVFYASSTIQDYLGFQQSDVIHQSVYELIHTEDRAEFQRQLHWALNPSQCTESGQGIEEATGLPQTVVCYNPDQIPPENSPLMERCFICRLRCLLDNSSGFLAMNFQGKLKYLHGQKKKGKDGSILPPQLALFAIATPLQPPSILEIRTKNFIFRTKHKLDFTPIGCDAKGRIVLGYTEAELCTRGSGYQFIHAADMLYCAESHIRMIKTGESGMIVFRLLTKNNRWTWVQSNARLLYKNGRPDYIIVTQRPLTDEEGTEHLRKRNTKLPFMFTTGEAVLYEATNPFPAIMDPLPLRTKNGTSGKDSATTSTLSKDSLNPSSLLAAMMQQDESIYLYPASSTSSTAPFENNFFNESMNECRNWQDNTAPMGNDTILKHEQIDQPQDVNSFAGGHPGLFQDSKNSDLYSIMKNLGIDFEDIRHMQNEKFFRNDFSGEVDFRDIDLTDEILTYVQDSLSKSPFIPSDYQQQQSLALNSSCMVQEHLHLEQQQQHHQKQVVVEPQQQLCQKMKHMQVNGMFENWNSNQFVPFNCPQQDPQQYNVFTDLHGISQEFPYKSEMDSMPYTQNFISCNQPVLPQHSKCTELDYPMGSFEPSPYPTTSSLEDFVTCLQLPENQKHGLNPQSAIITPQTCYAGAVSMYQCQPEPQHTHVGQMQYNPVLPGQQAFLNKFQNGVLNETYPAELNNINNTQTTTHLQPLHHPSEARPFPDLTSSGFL
Chain of Peroxisome proliferator-activated receptor delta (Homo sapiens) (Q03181 whole entry, looked up): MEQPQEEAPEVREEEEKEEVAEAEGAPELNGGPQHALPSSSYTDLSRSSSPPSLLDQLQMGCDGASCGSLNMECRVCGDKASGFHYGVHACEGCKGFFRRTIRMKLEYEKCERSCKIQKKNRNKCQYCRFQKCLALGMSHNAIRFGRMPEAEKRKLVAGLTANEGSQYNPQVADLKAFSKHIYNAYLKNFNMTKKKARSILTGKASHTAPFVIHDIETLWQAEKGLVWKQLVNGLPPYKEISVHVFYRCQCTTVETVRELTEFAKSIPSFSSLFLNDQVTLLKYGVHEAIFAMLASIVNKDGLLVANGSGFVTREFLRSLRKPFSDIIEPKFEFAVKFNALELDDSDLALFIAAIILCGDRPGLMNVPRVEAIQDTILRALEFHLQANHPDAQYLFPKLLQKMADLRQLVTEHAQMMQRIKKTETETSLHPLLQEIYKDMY
Chain of Vitamin D3 receptor (Homo sapiens) (P11473 whole entry, looked up): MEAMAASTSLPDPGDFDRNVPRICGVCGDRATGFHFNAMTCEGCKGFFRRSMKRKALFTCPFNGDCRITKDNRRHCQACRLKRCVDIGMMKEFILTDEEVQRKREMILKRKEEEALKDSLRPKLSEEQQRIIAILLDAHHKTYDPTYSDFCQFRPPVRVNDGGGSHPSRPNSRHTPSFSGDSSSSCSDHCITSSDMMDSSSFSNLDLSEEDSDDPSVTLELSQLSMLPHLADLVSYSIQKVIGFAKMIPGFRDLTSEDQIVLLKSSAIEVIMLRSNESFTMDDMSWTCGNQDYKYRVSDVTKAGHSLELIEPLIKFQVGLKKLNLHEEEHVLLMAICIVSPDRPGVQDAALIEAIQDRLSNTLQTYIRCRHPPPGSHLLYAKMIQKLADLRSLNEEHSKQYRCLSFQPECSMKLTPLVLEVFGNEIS
Chain of Bile acid receptor (Homo sapiens) (Q96RI1 whole entry, looked up): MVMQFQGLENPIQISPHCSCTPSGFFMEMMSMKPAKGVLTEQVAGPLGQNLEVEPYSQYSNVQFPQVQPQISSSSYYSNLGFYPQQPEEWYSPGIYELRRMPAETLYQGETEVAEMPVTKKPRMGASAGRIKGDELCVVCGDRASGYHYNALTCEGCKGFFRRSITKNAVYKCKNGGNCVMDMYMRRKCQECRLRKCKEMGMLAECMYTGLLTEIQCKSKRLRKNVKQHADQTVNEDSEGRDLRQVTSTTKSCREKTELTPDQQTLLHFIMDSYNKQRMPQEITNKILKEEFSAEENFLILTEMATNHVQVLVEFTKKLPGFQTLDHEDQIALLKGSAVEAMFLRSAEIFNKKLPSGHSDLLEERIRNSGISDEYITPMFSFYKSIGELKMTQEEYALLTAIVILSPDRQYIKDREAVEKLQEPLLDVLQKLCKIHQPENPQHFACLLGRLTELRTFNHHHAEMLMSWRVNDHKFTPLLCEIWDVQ

In the case of `COc1ccccc1NC(=O)CC(C)=O`, the Potency result in [1], in [3], in [4], in [5], in test [6] and in test [7] was “inactive” in each case. The Potency result in test [10], in [12], in test [13] and in [16] was “inactive” in each case. For the same compound, the Potency in test [2] is 47.9 µM (active) and 27.3 µM (active). Besides, the compound was called inactive in [8], in [9], in [11], in test [14] and in [15].

For the compound `CC(C)=CCC/C(C)=C/CO`, the Potency result in [1], in [2], in test [3], in test [4], in [5] and in [6] was “inactive” throughout. Besides, the Potency entry in test [7], in test [10], in [12], in [17], in test [13] and in [16] was “inactive” in each case. Also, the call in test [8], in [18], in [14] and in [15] was inactive.

On to `CC1=C(/C=C/C(C)=C/C=C/C(C)=C/C(=O)O)C(C)(C)CCC1`, for which the Potency entry in [1], in test [2], in [3], in test [5], in test [7] and in test [10] was “inactive” each time. The Potency entry in [12], in [13] and in test [16] was “inactive” in each case. In addition, the Potency in [4] is 535 nM (active). Also, the outcome in [14] and in test [15] was inactive.

As to `NCCNc1cccc2ccccc12`, the Potency result in [1], in test [4] and in [7] was “inactive” each time. Also, the Potency in [2] was 29.8 µM (active) and 54.4 µM (active) and 66.9 µM (active); in test [10], 54.9 µM (active) and 47.8 µM (active) and inactive; in test [12] it was 34.6 µM (active) and 30.2 µM (active) and inactive; in test [13], 43.6 µM (active) and 30.2 µM (active) and inactive; in test [16], 43.6 µM (active) and inactive. Besides, the outcome in test [8], in test [9], in [11], in test [14] and in test [15] was inactive.

Regarding `O=c1cc[nH]c(=O)[nH]1`, the Potency result in test [3], in test [5], in test [6], in test [7], in test [10] and in test [12] was “inactive” in each case. For the same compound, the Potency result in [13] and in test [16] was “inactive” in each case. The compound was called inactive in test [8], in test [9], in test [11], in test [14] and in [15].

For `Cc1c(N(C)C)c(=O)n(-c2ccccc2)n1C`, the Potency result in test [1], in [2], in [3], in [5], in test [6] and in [7] was “inactive” each time. Also, the Potency entry in [10], in test [12], in [17], in test [13] and in test [16] was “inactive” each time. For the same compound, the call in test [8], in [9], in test [11], in [18], in test [14] and in [15] was inactive.

On to `C#C[C@]1(O)CC[C@H]2[C@@H]3CCc4cc(O)ccc4[C@H]3CC[C@@]21C`, for which, in [1], the Potency result is “inactive and 48.2 µM (active)”. Besides, the Potency entry in test [2], in [3], in test [4], in [5], in [6] and in test [7] was “inactive” throughout. Also, the Potency result in test [10], in test [12] and in test [13] was “inactive” each time. Besides, the outcome in [8], in [9], in test [11], in test [19] and in [14] was inactive.

Regarding `COc1ccc(C(=O)c2ccccc2)c(O)c1`, the Potency result in [1], in test [3], in test [4], in [20], in test [5] and in [6] was “inactive” throughout. In addition, the Potency result in test [7], in test [10], in test [12], in test [17] and in [13] was “inactive” each time. Also, the compound was classed as inactive in test [8], in test [9], in test [11], in [18] and in test [14].

The values above are taken from PubChem BioAssay (Tox21).
